Reference: PubChem BioAssay (NCI)
This is part of a sample that, as a whole, favours compounds with a hit. Of some 79,000 tested, about 15% had one in any assay. A number with no mark means an inactive call. The source made the active and inactive calls. Rule as the data show it: active = growth inhibition above about 70%; inactive = the rest.

Experiments:
[1] = NCI Yeast Anticancer Drug Screen. Data for the rad50 strain (AID 155);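 also: 0% = growth of vehicle-only cultures of the same strain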; details: S. cerevisiae rad50 strain growth inhibition; at 50.0 µM; active compounds read high
Outline: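 Genetically altered yeast (DNA repair pathway); compound treatment; growth inhibition vs vehicle ctrl.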

[2] = NCI Yeast Anticancer Drug Screen. Data for the mec2-1 strain (AID 157); details: S. cerevisiae mec2-1 strain, at 50.0 µM, active compounds read high
Outline: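 Compounds were applied to mec2-1 yeast cells. Their growth was then compared with that of vehicle-treated cultures to give growth inhibition.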

[3] = NCI Yeast Anticancer Drug Screen. Data for the sgs1 mgt1 strain (AID 161);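 also: 0% = growth of cultures given vehicle only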; details: S. cerevisiae sgs1 mgt1 strain, at 50.0 µM, active compounds read high
Outline: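 Compounds are added to genetically altered yeast, and growth is compared with cultures given vehicle alone to give percent inhibition.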

[4] = NCI Yeast Anticancer Drug Screen. Data for the cln2 rad14 strain (AID 165);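 also: 0% = growth equal to vehicle treated cultures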; details: S. cerevisiae cln2 rad14 strain, at 50.0 µM, active compounds read high
Outline: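 Strain: cln2 rad14 yeast, altered in cell cycle control and DNA damage repair. Read-out: growth inhibition vs vehicle.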

[5] = NCI Yeast Anticancer Drug Screen. Data for the bub3 strain (AID 167); details: S. cerevisiae bub3 mutant strain, at 50.0 µM, active compounds read high
Outline: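 Yeast carrying a defined mutation is treated with each compound, and growth is compared with that of vehicle-exposed cells to give inhibition.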

[6] = NCI Yeast Anticancer Drug Screen. Data for the mlh1 rad18 strain (AID 175); details: S. cerevisiae mlh1 rad18 strain growth inhibition; at 50.0 µM; active compounds read high
Outline: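 A repair-deficient yeast strain is exposed to test compound, and growth is scored relative to vehicle-treated controls.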

Compound	growth inhibition [1]	growth inhibition [2]	growth inhibition [3]	growth inhibition [4]	growth inhibition [5]	growth inhibition [6]
Cc1cc(C)c(OC(=O)c2ccc(C(=O)Oc3c(C)cc(C)cc3C)cc2)c(C)c1	13.8%	-1.65%	-4.85%	0.25%	-1.6%	14.9%
CCOC1=C2C(C)(CCC3[C@@]4(C)C=CC(=O)C(C)(C)C4CC(O)[C@@]23C)C(c2ccoc2)C1=O (stereo partly specified)	54%	31%	45.5%	45.3%	20.1%	30.8%
S=C1NCCN1c1ccc(Cl)cc1	-16.4%	-16.1%	-20.4%	-21.8%	-30.5%	5.55%
COC(=O)c1cc2/c(=N/O)c3ccccc3sc2o1	-0.45%	-23.1%	-2.1%	0.75%	-16.4%	-28.8%
CC1(O)C2C3C(I)C4C5C3C1C5C42 (stereo unspecified)	22.6%	9.05%	10.1%	6.7%	10.3%	17.4%
CC(C)N1CN(C(C(=O)N[C@@H]2C(=O)N3C2SC(C)(C)C3C(=O)O)c2ccccc2)CSC1=S (stereo partly specified)	48.8%	-15.4%	3.85%	-7.95%	-9.85%	-11.2%
O=C1CC(=O)N(C=C2C(=O)NC(=O)NC2=O)C(=S)N1	-11.9%	-2.15%	-18.6%	11.2%	4.6%	0.45%
CC1(C)OC(=O)C=C([O-])O1.CC1(C)OC(=O)C=C([O-])O1.CC[O-].CC[O-].[Ti+4]	-20.8%	-36.2%	3.6%	-8.95%	-11.7%	-3.15%
COc1cc(Nc2nc3ccccc3nc2-c2cccs2)cc(OC)c1OC	4.8%	14%	29.6%	29.8%	26.1%	6%
[N-]=[N+]=NCC(O)Cn1cnc2c(NC(=O)c3ccccc3)ncnc21 (stereo unspecified)	-14.7%	-0.15%	0.85%	-16.1%	8.6%	7.2%
Cc1cc(C(O)CCCc2ccccc2)cc(C)c1O (stereo unspecified)	37.6%	6.4%	3.7%	34.4%	42%	5.1%
SCCNCc1ccco1	-31.4%	-68.5%	-15.9%	20.6%	-32.6%	4.9%
O=C(O)C(Br)C(Br)C(=O)Nc1cccc2ccccc12 (stereo unspecified)	98.8% (active)	99.1% (active)	99.2% (active)	99.2% (active)	98.9% (active)	98.8% (active)
c1cc2c3c(c1)ccc1ccc4cccc(c4c13)O2	-26.4%	-2.4%	-24.2%	-0.7%	-3.45%	-47.9%
COc1ccc(-c2csc(N)n2)cc1OC	2.15%	-3.9%	4.4%	-66.7%	-10.4%	1.9%
COC1c2ccccc2CC1(C)C (stereo unspecified)	13.8%	8.8%	5.65%	-52.4%	10.3%	9.55%
CC(C)CCN(C(=O)CCl)c1ccccc1	59%	32.6%	52.4%	15.1%	33.5%	63.8%
COc1cc([N+](=O)[O-])c(OC)cc1Nc1ccccc1C(=O)O	13.1%	-12.8%	22.1%	18.2%	29.4%	16%
NC(N)=Nc1nc2ccccc2[nH]1	15.9%	-2.85%	19.4%	-26.4%	11.7%	18.1%
COc1ccc2nc3c([N+](=O)[O-])ccc(NCCCN(C)C)c3c(NCCCN(C)C)c2c1	-5.15%	9.3%	11.7%	38.3%	-28.4%	-1.6%
COc1cc(N=Nc2ccc(S(=O)(=O)O)cc2)ccc1N=Nc1ccc2c(S(=O)(=O)O)cccc2c1O	15%	-8.05%	14.3%	11.4%	5.8%	2.15%

Compound	growth inhibition [1]	growth inhibition [2]	growth inhibition [3]	growth inhibition [4]	growth inhibition [5]	growth inhibition [6]
O=c1c(Cl)c(Cl)cnn1-c1ccc([N+](=O)[O-])cc1[N+](=O)[O-]	5.7%	6.7%	3.05%	-4.25%	-0.65%	5.75%
CC1OC(n2ccc(=O)[nH]c2=O)C=C(OC(=O)c2ccccc2)C1=O (stereo unspecified)	12.2%	-12.2%	-11.4%	-7%	-9.55%	3.4%
CCCCN1C(=O)C(=O)N(CCc2ccc(OC)c(OC)c2)C1=O	28%	5.8%	11.9%	18.7%	1.35%	18.1%
CCOc1ccc2nc(N=NC(C(C)=O)C(C)=O)sc2c1	26.9%	9.8%	1.3%	14.1%	5.55%	15.9%
OCC1OC(OC2CCCCC2)C(O)C(O)C1O (stereo unspecified)	-1.45%	51.5%	21.9%	-5.05%	24.6%	32.8%
CCOC(=O)/C=C/CI	12.8%	-34.5%	10.4%	8.4%	13.5%	16.2%
O=C(/C=C/c1ccccc1Cl)c1ccccc1[N+](=O)[O-]	96% (active)	97.5% (active)	97.7% (active)	94.7% (active)	96.5% (active)	95.7% (active)
CC(=O)c1ccc(N2C(=O)CC(NC3CCCCC3)C2=O)cc1 (stereo unspecified)	-7.4%	7.1%	9.45%	-2.15%	1.65%	-17.4%
CN=C1N[N+]2=CCCCC2S1 (stereo unspecified)	17.8%	3.35%	19.7%	0.75%	2.4%	13.3%
CCCCNc1ccccc1	30.4%	6.3%	28.8%	-21%	-6.25%	42.5%
CCOc1ccc(/C=C2\C=Nc3ccccc32)cc1	-3.75%	-10.8%	3.2%	6.7%	16.1%	-5.4%
NC1=NC(=O)C(CC(=O)Nc2ccc([N+](=O)[O-])cc2[N+](=O)[O-])S1 (stereo unspecified)	-15.2%	-30.3%	2.3%	3.3%	2%	-8.55%
CC(CS)CS	6.85%	-0.5%	6.95%	-8.75%	-0.8%	37%
CC[N+](C)(CC)CC[N+]1(C)CCCCCCC1	12.9%	5.45%	5.8%	-40.6%	10.4%	15.6%
Cc1c(Cc2ccccc2)c(N2CCOCC2)n2c(nc3ccccc32)c1C#N	4.75%	5.25%	0.65%	-4.55%	-2.8%	5.65%
CC(=O)OCCC(OC(C)=O)c1ccccn1 (stereo unspecified)	-13.9%	-13.1%	-9.1%	-2.95%	3.95%	-18.6%
CCN(CC(=O)O)C(=O)c1cccnc1	-17.9%	4.05%	-33.4%	-28.7%	-6.6%	-6.4%
O=C(Nc1ccc(Cl)cc1[N+](=O)[O-])Oc1ccc(-c2ccccc2)cc1	23.4%	58.5%	48.1%	8.3%	78.8% (active)	66%
COc1cc(C#N)cc(OC)c1	-17.4%	-16.4%	-26.9%	3.6%	-12.1%	-5.5%
CCC(=O)Nc1cc(Cl)ccc1Cl	34.2%	11.8%	10.4%	10.2%	-8.9%	11.2%
